Where “and” joins values, the source holds several entries; their conditions need not be identical. Equal entries are not always repeated. Results filed as inconclusive are left out. Calls of active or inactive are those of the source. The call rests on the fitted dose curve; in most records, active means well fitted inhibition curve with a large enough effect in the signal ratio, with a control signal flat (not every such curve was filed as active); inconclusive means small, poorly fitted or top-dose-only effect, or effect the other way, or a change in a side signal; inactive means no such curve, though single readings can be large or run the other way; the % refers to the signal ratio.
molecular target: Retinoic acid receptor RXR-alpha (Homo sapiens) (UniProt P19793); experiment: qHTS assay for small molecule antagonists of retinoid X receptor alpha signaling (AID 588546); conditions: HEK293T RXRa-UAS-bla, beta-lactamase ratio, antagonist mode
Sequence (P19793 whole entry, looked up): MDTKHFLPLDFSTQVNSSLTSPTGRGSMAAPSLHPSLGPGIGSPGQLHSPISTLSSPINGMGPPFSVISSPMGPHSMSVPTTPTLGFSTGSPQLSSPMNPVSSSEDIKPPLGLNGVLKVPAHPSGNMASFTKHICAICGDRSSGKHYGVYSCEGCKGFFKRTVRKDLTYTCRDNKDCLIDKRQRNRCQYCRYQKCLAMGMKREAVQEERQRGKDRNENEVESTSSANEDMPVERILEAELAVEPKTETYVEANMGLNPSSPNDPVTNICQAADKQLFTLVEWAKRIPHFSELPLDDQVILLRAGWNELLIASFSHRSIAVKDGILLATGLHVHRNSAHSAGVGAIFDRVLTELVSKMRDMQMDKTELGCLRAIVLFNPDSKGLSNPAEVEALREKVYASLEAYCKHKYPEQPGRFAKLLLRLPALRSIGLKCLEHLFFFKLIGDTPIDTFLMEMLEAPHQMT
Description: NIH Chemical Genomics Center [NCGC] U.S. Environmental Protection Agency [EPA] National Institutes of Environmental Health Sciences [NIEHS] National Toxicology Program [NTP] NCGC Assay Overview The Retinoid X receptor (RXR), a nuclear hormone receptor is expressed in liver, spleen, placenta, epidermis, central nervous system. These receptors are able to form homo and heterodimers with other nuclear receptors and due to this heterodimerizing ability, RXR functions as master regulators producing diverse physiological effects. Three subtypes of RXR exist; alpha, beta and gamma. Retinoid X receptor alpha (RXR-alpha) has potential roles in metabolic signaling pathways, skin alopecia, dermal cysts, cardiac development, insulin sensitization etc. Therefore screening environmental chemicals on RXR-alpha signaling can be used for the studies focused on such therapeutic applications.
NCGC Assay Protocol Summary Using a beta-lactamase reporter-gene under control of Retinoid X receptor--alpha (RXR-alpha) response element, a cell-based assay [GeneBLAzer (RXR-alpha -UAS-bla assay developed by Invitrogen] was used to measure RXR-alpha ligands signaling. GeneBLAzer RXR-alpha -UAS-bla HEK293T cells were used with assay medium containing 2% charcoal-stripped FBS. The assay was performed in clear bottom black Greiner 1536-well plates. Library compounds were measured for their ability to inhibit the reporter gene activity. Compounds were screened in a titration series in 1536-well format. The fluorescence intensity (405 nm excitation, 460/530 nm emission) was measured using an EnVision plate reader. Data was normalized relative to 9-cis-retinoic acid control (500 nM, 100%), and DMSO only wells (basal, 0%). Concentration-response titration points for each compound were fitted to the Hill equation yielding concentrations of half-maximal inhibition (IC50) and maximal response (efficacy) values. qHTS protocol for RXR-alpha beta-lactamase assay in antagonist mode [Step] [Parameter] [Value] [Description] 1. Reagent; 5 uL; 2500 cells/well 2. Incubation; 37 C for 4 hrs 3. Compounds; 23 nL; 0.59 nM to 92 uM 4. Controls (DMSO); 23 nL 5. Agonist (Stimulator); 1uL; 9-cis-retinoic acid at 500 nM and 100 nM final concentrations 6. Incubation; 37 C for 18 hrs 7. Detection reagent; 1 uL of CCF4-dye 8. Incubation; RT for 2 hrs 9. Detection; Fluorescence; Envision plate reader
On the % scale 0 is the no-effect control and ±100 the full control effect.

Row | SMILES | max response | Potency
1 | Cn1cnc2c1c(=O)[nH]c(=O)n2C | -5.33% (inactive) | –
2 | O=C(Nc1ccc([N+](=O)[O-])cc1Cl)c1cc(Cl)ccc1O | – | 2.51 µM (active)
3 | Cc1cn([C@H]2C=C[C@@H](CO)O2)c(=O)[nH]c1=O | 0.606% (inactive) and 10% (inactive) and 8.08% (inactive) | –
4 | O=c1c(-c2ccc(O)cc2)coc2cc(O)cc(O)c12 | – | 35.5 µM (active)
5 | CC(C)Cc1ccc(C(C)C(=O)O)cc1 (centres undefined) | -17.6% (inactive) | –
6 | CC(C)(Oc1ccc(C2CC2(Cl)Cl)cc1)C(=O)O (centres undefined) | -27.6% (inactive) | –
7 | O=C(CCCN1CCC(O)(c2ccc(Cl)cc2)CC1)c1ccc(F)cc1 | -32.4% (inactive) | –
8 | CCC1(c2ccccc2)C(=O)NCNC1=O | 16.1% (inactive) and -15.5% (inactive) | –
9 | C[C@](N)(Cc1ccc(O)c(O)c1)C(=O)O | -26.4% (inactive) | –
10 | CCOC(=O)C(C)(C)Oc1ccc(Cl)cc1 | 3.43% (inactive) | –
11 | CC(C)C(=O)Nc1ccc([N+](=O)[O-])c(C(F)(F)F)c1 | -17.5% (inactive) and 1.97% (inactive) | –
12 | O=C(c1ccc(OCCN2CCCCC2)cc1)c1c(-c2ccc(O)cc2)sc2cc(O)ccc12 | – | 25.1 µM (active)
13 | N[C@@H](Cc1c[nH]c2ccc(O)cc12)C(=O)O | 3.1% (inactive) | –
14 | COc1ccc2[nH]cc(CCNC(C)=O)c2c1 | 0.955% (inactive) and -6.07% (inactive) and -2.21% (inactive) | –
15 | Nc1c2c(nc3ccccc13)CCCC2 | -6.99% (inactive) | –
16 | NS(=O)(=O)c1cc2c(cc1Cl)NCNS2(=O)=O | 11.3% (inactive) and 4.53% (inactive) | –
17 | NCCS(=O)(=O)O | -0.744% (inactive) | –
18 | Cn1c(=O)c2c(ncn2C)n(C)c1=O | -0.557% (inactive) and -14.2% (inactive) | –
19 | Cc1cn([C@H]2C[C@H](N=[N+]=[N-])[C@@H](CO)O2)c(=O)[nH]c1=O | 5.84% (inactive) and -2.64% (inactive) | –
20 | CC(C)NCC(O)c1ccc(O)c(O)c1 (centres undefined) | -2.1% (inactive) and -5.01% (inactive) | –
21 | Cn1c(=O)c2[nH]cnc2n(C)c1=O | -6.35% (inactive) | –
22 | Nc1ccn([C@H]2CC[C@@H](CO)O2)c(=O)n1 | -7.58% (inactive) and 1.21% (inactive) | –
23 | CC(COc1ccccc1)N(CCCl)Cc1ccccc1 (centres undefined) | 13.6% (inactive) and -11.7% (inactive) | –
24 | O=c1[nH]cc(F)c(=O)[nH]1 | 17.9% (inactive) | –

Source: PubChem BioAssay (NCATS)
